Consider 15 compounds from PubChem BioAssay (NCATS).

“And” between values parts separate entries of the source, which are not always exact repeats. Equal entries are not always repeated. Values without a mark were called inactive. Inconclusive results are not listed. The source holds several records for some structures; these can differ, active in one and inactive in another. The source made the active and inactive calls. Unless noted, the call rests on the fitted dose curve; in most records, active means well fitted curve in the direction sought with a large enough effect; inconclusive means small, poorly fitted or top-dose-only effect, or another doubt; inactive means no such curve, though single readings can be large; an effect the other way counts as inactive or inconclusive.

Test [1] concerns CASKI. As to the kind of experiment: Primary qHTS to identify gynecologic anti-cancer compounds using libraries of approved drugs and bioactive compounds (AID 1345084). Further: on the % scale 0 is the no-effect control and ±100 the full control effect; nearly all actives have a fitted effect of over 55% in size. Conditions: Gynecologic cancer cell panel viability, ATPlite luminescence, 48 h; series mostly up to 57.5 µM. Put shortly: (§1)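 Cells, 1,000 per well, were allowed to settle for 16 h at 37 C before compound addition. Five concentrations were tested for 48 h, and viability was read by ATPlite luminescence after 15 min at room temperature.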
In general terms: In qHTS, concentration-response curves come from the screen itself.

Test [2] deals with Es-2. Described as above. Particulars: Gynecologic cancer cell panel viability, ATPlite luminescence, 48 h; series mostly up to 57.5 µM. Put shortly:
as §1
A general note: Cellular ATP, detected with luciferase, serves as a proxy for viable cell number.

Test [3] relates to HeLa. The test is described as above. Conditions: Gynecologic cancer cell panel viability, ATPlite luminescence, 48 h; series mostly up to 57.5 µM. Put shortly:
as §1

For test [4], the system named is Hek293T. The description is as above. Particulars: Gynecologic cancer cell panel viability, ATPlite luminescence, 48 h, control line for the selectivity index; series mostly up to 57.5 µM. A digest of the protocol:
as §1

Test [5] relates to JEG-3. The description is as above. Particulars: Gynecologic cancer cell panel viability, ATPlite luminescence, 48 h; series mostly up to 57.5 µM. A digest of the protocol: as §1
The subject of test [6] is OV90. Described as above. Conditions: Gynecologic cancer cell panel viability, ATPlite luminescence, 48 h; series mostly up to 57.5 µM. A digest of the protocol: as §1
Test [7] has as its system Tov-21-G. The description is as above. Conditions: Gynecologic cancer cell panel viability, ATPlite luminescence, 48 h; series mostly up to 57.5 µM. Put shortly: as §1
Test [8] deals with Tov112D. The description is as above. Conditions: Gynecologic cancer cell panel viability, ATPlite luminescence, 48 h; series mostly up to 57.5 µM. Put shortly: as §1
Test [9] in a line: Drug repurposing screens with cells derived from glioblastoma tumor samples (AID 1345199). Further: nearly all actives have a fitted effect of over 40% in size. Further: potency means the concentration at half of the fitted maximal effect. On activity, negative = cell killing: on the % scale 0 is the no-effect control and ±100 the full control effect. Particulars: GBM patient neurospheres viability, ATP luminescence, 48 h. A digest of the protocol: (§2)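 Primary testing used CD133+ neurospheres from four GBM patients, seven concentrations, 48 h exposure and ATP-based viability; confirmation added three slower-growing patient lines.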
Test [10] relates to PA-1. As to the kind of experiment: Primary qHTS to identify gynecologic anti-cancer compounds using libraries of approved drugs and bioactive compounds (AID 1345084). Further: on the % scale 0 is the no-effect control and ±100 the full control effect; nearly all actives have a fitted effect of over 55% in size. Particulars: Gynecologic cancer cell panel viability, ATPlite luminescence, 48 h; series mostly up to 57.5 µM. A digest of the protocol: as §1
In test [11] the test system is SKOV3. The test is described as above. Conditions: Gynecologic cancer cell panel viability, ATPlite luminescence, 48 h; series mostly up to 57.5 µM. A digest of the protocol: as §1
Test [12] deals with astro. The test is described as follows: Drug repurposing screens with cells derived from glioblastoma tumor samples (AID 1345199). Further: nearly all actives have a fitted effect of over 40% in size. Further: potency means the concentration at half of the fitted maximal effect. On activity, negative = cell killing: on the % scale 0 is the no-effect control and ±100 the full control effect. Conditions: viability, ATP luminescence, 48 h; series mostly up to 45.9 µM. Put shortly: as §2
Test [13] is described as follows: qHTS assay for small molecule activators of the human pregnane X receptor (PXR) signaling pathway (AID 720659; call rule not given here; further: 0% is about no effect).
Setting [14] is: at 46.1 µM (top of the series), tumour line C.
Setting [15] is: at 20 µM (top of the series), tumour line C.
[16] abbreviates: at 21.2 µM (top of the series), tumour line B.
Setting [17] is: at 21.2 µM (top of the series), tumour line D.
Where [18] appears, read: at 45.9 µM (top of the series), tumour line B.
The mark [19] stands for this setting: at 45.9 µM (top of the series), tumour line D.
Where [20] appears, read: at 46 µM (top of the series), tumour line A.

Take `CC(CCc1ccc(O)cc1)NCCc1ccc(O)c(O)c1` (configuration not stated): the Potency entry in [1], in test [2], in [3], in [4], in [5] and in [6] was “inactive” throughout. The Potency result in [7] and in test [8] was “inactive” in each case. Further, the activity, negative = cell killing in test [9] (setting [14]) is 5.45%. The Potency was 28.2 µM (active) in [9] (tumour line A) and 31.6 µM (active) in [9] (tumour line B).
Regarding `COc1cc2nc(N(C)CCCNC(=O)C3CCCO3)nc(N)c2cc1OC` (configuration not stated), the Potency result in [1], in test [2], in test [3], in test [4], in [5] and in test [6] was “inactive” throughout. Besides, the Potency result in test [10], in test [11], in [7], in test [8] and in [12] was “inactive” throughout. Also, the activity, negative = cell killing in test [9] (setting [15]) is -6.33%; in [9] (setting [16]), -6.29%; in test [9] (setting [17]), 7.29%.
Turning to `Nc1nc2c(ncn2COC(CO)CO)c(=O)[nH]1`, the Potency result in test [1], in test [2], in test [3], in test [4], in test [5] and in test [6] was “inactive” in each case. In addition, the Potency entry in test [10], in test [11], in test [7], in test [8] and in test [12] was “inactive” throughout. The activity, negative = cell killing is -13.4% in [9] (setting [15]), -13.7% in test [9] (setting [16]) and -24.4% in [9] (setting [17]).
As for `CN1C(C(=O)Nc2ccccn2)=C(O)c2ccccc2S1(=O)=O`, the Potency entry in test [1], in test [2], in test [3], in test [4], in test [5] and in [6] was “inactive” throughout. In addition, the Potency entry in test [10], in [7], in test [8] and in [12] was “inactive” throughout. The activity, negative = cell killing in test [9] (setting [15]) is -3.14%; in [9] (setting [16]) it was -6.49%; in test [9] (setting [17]), 0.702%.
In the case of `CC(C)Cc1ccc(C(C)C(=O)O)cc1` (configuration not stated), the Potency entry in test [1], in test [2], in [3], in test [4], in [5] and in test [6] was “inactive” each time. For the same compound, the Potency result in [10], in [7], in test [8] and in test [12] was “inactive” throughout. For the same compound, the activity, negative = cell killing in test [9] (setting [18]) was -11.8%; in test [9] (setting [19]), -6.13%; in test [9] (setting [20]) it was -21.1%; in [9] (setting [14]) it was -7.76%. For the same compound, the compound was classed as inactive in test [13].
With `NC(CO)C(=O)NNCc1ccc(O)c(O)c1O` (configuration not stated), the Potency result in test [1], in test [2], in test [3], in [4], in test [5] and in test [6] was “inactive” in each case. Moreover, the Potency result in test [7], in test [8] and in test [12] was “inactive” throughout. The activity, negative = cell killing in test [9] (setting [18]) was -5.28%; in test [9] (setting [19]), -22%; in [9] (setting [20]), -18.9%; in [9] (setting [14]) it was 12.3%.
In the case of `CCC1(C)CC(=O)NC1=O` (configuration not stated), the Potency entry in [1], in test [2], in [3], in test [4], in [5] and in test [10] was “inactive” each time. The Potency entry in [11], in test [7], in [8] and in test [12] was “inactive” throughout. The activity, negative = cell killing in test [9] (setting [18]) is -5.39%; in test [9] (setting [19]), -6.6%; in test [9] (setting [20]), -18.2%; in test [9] (setting [14]), -11.1%.
For `CS(=O)(=O)CCNCc1ccc(-c2ccc3ncnc(Nc4ccc(OCc5cccc(F)c5)c(Cl)c4)c3c2)o1`, the Potency result in [1], in test [2], in test [3], in test [4], in [5] and in test [6] was “inactive” each time. Further, the Potency entry in test [10], in [11], in test [7], in test [8] and in test [12] was “inactive” in each case. For the same compound, the values for the activity, negative = cell killing in [9] (setting [18]), in test [9] (setting [19]) and in [9] (setting [14]) were -6.77%, -7.21% and -22.4%, respectively.
On to `CC(C(=O)O)c1cccc(C(=O)c2ccccc2)c1` (configuration not stated), for which the Potency result in test [1], in test [2], in test [3], in [4], in test [5] and in test [6] was “inactive” each time. Also, the Potency result in test [10], in [7], in test [8] and in test [12] was “inactive” each time. For the same compound, the activity, negative = cell killing is -12.8% in test [9] (setting [18]), -8.28% in [9] (setting [19]), -32% in [9] (setting [20]) and 2.51% in test [9] (setting [14]).
Take `CC(COc1ccccc1)N(CCCl)Cc1ccccc1` (configuration not stated): the Potency result in test [1], in test [2], in test [3], in test [4], in test [5] and in test [6] was “inactive” each time. The Potency result in test [10], in [11], in test [7], in test [8] and in test [12] was “inactive” each time. Also, the figures for the activity, negative = cell killing in test [9] (setting [18]) and in [9] (setting [14]) were -26.4% and -13%, respectively. In addition, the Potency in test [9] (tumour line A) is 20 µM (active).
Consider `CCCCc1oc2ccccc2c1C(=O)c1cc(I)c(OCCN(CC)CC)c(I)c1`, for which the Potency entry in test [1], in [2], in test [3], in test [4], in test [5] and in test [6] was “inactive” throughout. The Potency result in [10], in test [7] and in test [8] was “inactive” each time. In [9] (setting [14]), the activity, negative = cell killing was 2%. For the same compound, the Potency in test [9] (tumour line A) was 7.08 µM (active); in [9] (tumour line B), 25.1 µM (active); in test [9] (tumour line D) it was 11.2 µM (active); in test [12] it was 28.2 µM (active) and 20 µM (active).
In the case of `CC(C)(C)C(=O)Oc1ccc(S(=O)(=O)Nc2ccccc2C(=O)NCC(=O)O)cc1`, the Potency entry in test [1], in test [2], in test [3], in test [4], in test [5] and in [6] was “inactive” in each case. The Potency result in test [10], in test [7], in test [8] and in test [12] was “inactive” each time. The activity, negative = cell killing is -13.7% in [9] (setting [18]), -10.4% in test [9] (setting [19]), -15.5% in [9] (setting [20]) and -13.4% in test [9] (setting [14]).
For `Cc1ccccc1N1C(=O)c2cc(S(N)(=O)=O)c(Cl)cc2NC1C` (configuration not stated), the Potency result in test [1], in [2], in test [3], in test [4], in test [5] and in test [10] was “inactive” throughout. Also, the Potency entry in [11], in test [7], in test [8] and in test [12] was “inactive” throughout. For the same compound, the activity, negative = cell killing in [9] (setting [18]) is -0.853% and -2.25%; in test [9] (setting [19]) it was 16.5% and -1.42%; in test [9] (setting [20]), -25.2%; in test [9] (setting [14]) it was -19% and -29.3%. Moreover, the Potency in test [9] (tumour line A) is 35.5 µM (active).
In the case of `Cc1cc(C(C)(C)C)c(O)c(C)c1CC1=NCCN1`, the Potency entry in [1], in test [2], in test [3], in [4], in test [5] and in test [6] was “inactive” throughout. The Potency entry in [10], in test [11], in [7], in test [8] and in test [12] was “inactive” in each case. The activity, negative = cell killing in test [9] (setting [18]) was -18.7%; in test [9] (setting [19]) it was -26.9%; in test [9] (setting [14]), 5.76%.
Take `Cc1cnc(C(=O)NCCc2ccc(S(=O)(=O)NC(=O)NC3CCCCC3)cc2)cn1`: the Potency entry in test [1], in test [2], in [3], in test [4], in test [5] and in test [6] was “inactive” throughout. For the same compound, the Potency entry in test [10], in [11], in test [7], in [8] and in [12] was “inactive” throughout. Also, the activity, negative = cell killing in test [9] (setting [18]) is -8.45%; in test [9] (setting [19]) it was -17.1%; in [9] (setting [14]), 18%.
